Data taken from PubChem BioAssay AID1159580 (chemical genetic matrix, 2015).
Several values for one entry are separate records, joined by “and”; a condition that tells them apart may be missing. Identical values can stand only once. Hit rate of the full screen: of about 5,500 compounds, about 2,000 (36%) were called active. Not shown: some 18% with an inconclusive outcome. No stated cut-off is given here; in the data, active means normalized growth mostly below about 0.91 (no sharp cut-off); inconclusive means no clear call, values can overlap the other calls; inactive means mostly above about 0.92. Some of the results follow.

Experiment: chemical genetic growth profiling, strain panel (AID 1159580);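 further: tested at 20 µM; growth read once vehicle control cultures reached saturation at 30 °C; 1 = growth at the plate median or of vehicle wells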
Conditions: S. cerevisiae deletion strains, growth OD

Measured: normalized growth

Nc1ccc(C(=O)Oc2ccccc2)c(O)c1
0.9 (active) and 0.937 (inactive): locus YHR030C, strain SLT2, stronger effect = lower value
inactive: locus YAL021C, strain ccr4, stronger effect = lower value 0.967 | locus YAL026C, strain drs2, stronger effect = lower value 0.915 | locus YAL030W, strain snc1, stronger effect = lower value 0.935 | locus YBL061C, strain skt5, stronger effect = lower value 0.932 | locus YBR009C, strain hhf1, stronger effect = lower value 0.934 | locus YBR021W, strain FUR4, stronger effect = lower value 0.981 | locus YBR023C, strain chs3, stronger effect = lower value 0.925 | locus YBR171W, strain sec66, stronger effect = lower value 0.937 | locus YBR229C, strain ROT2, stronger effect = lower value 0.948 | locus YBR231C, strain swc5, stronger effect = lower value 0.954 | locus YBR279W, strain paf1, stronger effect = lower value 0.957 | locus YCL011C, strain gbp2, stronger effect = lower value 0.929 | locus YCL016C, strain dcc1, stronger effect = lower value 0.942 | locus YCL061C, strain MRC1, stronger effect = lower value 0.951 | locus YCL069W, strain vba3, stronger effect = lower value 0.95 | locus YDL005C, strain med2, stronger effect = lower value 0.971 | locus YDL035C, strain GPR1, stronger effect = lower value 0.867 | locus YDL040C, strain nat1, stronger effect = lower value 0.938 | locus YDL101C, strain DUN1, stronger effect = lower value 0.906 | locus YDL185W, strain tfp1, stronger effect = lower value 0.966 | locus YDR001C, strain nth1, stronger effect = lower value 0.936 | locus YDR069C, strain doa4, stronger effect = lower value 0.948 | locus YDR150W, strain NUM1, stronger effect = lower value 0.957 | locus YDR195W, strain ref2 1.04 | locus YDR297W, strain sur2, stronger effect = lower value 0.932 | locus YDR334W, strain swr1, stronger effect = lower value 0.944 | locus YDR335W, strain msn5, stronger effect = lower value 0.941 | locus YDR392W, strain spt3, stronger effect = lower value 0.81 | locus YEL003W, strain gim4, stronger effect = lower value 0.933 | locus YEL037C, strain rad23, stronger effect = lower value 0.946 | locus YEL061C, strain CIN8 (second series), stronger effect = lower value 0.916 | locus YEL061C, strain CIN8, stronger effect = lower value 0.938 | locus YER015W, strain faa2, stronger effect = lower value 0.944 | locus YER016W, strain bim1, stronger effect = lower value 0.941 | locus YER111C, strain swi4, stronger effect = lower value 0.938 | locus YER155C, strain BEM2, stronger effect = lower value 0.947 | locus YFR010W, strain ubp6, stronger effect = lower value 0.95 | locus YGL167C, strain pmr1, stronger effect = lower value 0.942 | locus YGL227W, strain vid30, stronger effect = lower value 0.927 | locus YGL253W, strain hxk2, stronger effect = lower value 0.967 | locus YHR013C, strain ard1, stronger effect = lower value 0.907 | locus YHR027C, strain rpn1, stronger effect = lower value 0.945 | locus YHR079C, strain IRE1, stronger effect = lower value 0.929 | locus YHR094C, strain hxt1, stronger effect = lower value 0.926 | locus YHR142W, strain chs7, stronger effect = lower value 0.894 | locus YIL073C, strain SPO22, stronger effect = lower value 0.764 | locus YJL092W, strain hpr5, stronger effect = lower value 0.943 | locus YJL095W, strain BCK1 (second series), stronger effect = lower value 0.936 | locus YJL115W, strain asf1, stronger effect = lower value 0.936 | locus YJL129C, strain trk1, stronger effect = lower value 0.892 | locus YJL134W, strain LCB3, stronger effect = lower value 0.955 | locus YJL154C, strain vps35, stronger effect = lower value 0.941 | locus YJL164C, strain tpk1, stronger effect = lower value 0.919 | locus YJL166W, strain qcr8, stronger effect = lower value 0.935 | locus YJL187C, strain SWE1 (second series), stronger effect = lower value 0.876 | locus YJL187C, strain SWE1, stronger effect = lower value 0.944
active: locus YCL029C, strain bik1, stronger effect = lower value 0.883 | locus YCR088W, strain abp1, stronger effect = lower value 0.921 | locus YDL074C, strain BRE1, stronger effect = lower value 0.67 | locus YDL134C, strain PPH21, stronger effect = lower value 0.837 | locus YDL192W, strain arf1, stronger effect = lower value 0.807 | locus YDR101C, strain arx1, stronger effect = lower value 0.864 | locus YDR137W, strain rgp1, stronger effect = lower value 0.545 | locus YDR159W, strain sac3, stronger effect = lower value 0.862 | locus YDR162C, strain NBP2, stronger effect = lower value 0.567 | locus YDR318W, strain mcm21, stronger effect = lower value 0.765 | locus YDR388W, stronger effect = lower value 0.884 | locus YDR502C, strain sam2, stronger effect = lower value 0.767 | locus YER110C, stronger effect = lower value 0.86 | locus YER155C, strain BEM2 (second series), stronger effect = lower value 0.533 | locus YER167W, strain BCK2, stronger effect = lower value 0.759 | locus YGL078C, strain dbp3, stronger effect = lower value 0.893 | locus YGL086W, strain mad1, stronger effect = lower value 0.801 | locus YGL173C, strain kem1, stronger effect = lower value 0.899 | locus YGL240W, strain doc1, stronger effect = lower value 0.864 | locus YGL248W, strain PDE1, stronger effect = lower value 0.864 | locus YGR135W, strain pre9, stronger effect = lower value 0.676 | locus YGR252W, strain gcn5, stronger effect = lower value 0.589 | locus YHR079C, strain IRE1 (second series), stronger effect = lower value 0.864 | locus YHR129C, strain ARP1, stronger effect = lower value 0.88 | locus YHR200W, strain rpn10, stronger effect = lower value 0.913 | locus YIL066C, strain RNR3, stronger effect = lower value 0.741 | locus YIL125W, strain kgd1, stronger effect = lower value 0.922 | locus YIR030C, strain dcg1, stronger effect = lower value 0.867 | locus YJL168C, strain set2, stronger effect = lower value 0.921
0.651 (active) and 0.94 (inactive): locus YJL095W, strain BCK1, stronger effect = lower value
